Screening data from PubChem.
The list is not random: actives were taken first. Their share in the collection is about 14%.
Sm TGR block – qHTS Assay for the Inhibitors of Schistosoma Mansoni Peroxiredoxins. purified TGR, DTNB reduction, TNB absorbance 405 nm. Schistosoma mansoni thioredoxin glutathione reductase (TGR), Q962Y6. 360,000 tested, 3% active. Potency, µM (highest dose often 114 µM), for inactives: at the top dose activity change, negative = inhibition, usual class: inhibitors. AID 485364, 2010; also: potency is read from the fitted curve at half-maximal effect; nearly all actives have a fitted effect of over 60% in size
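TGR 20 nM + NADPH 100 uM (dispensed conc.), cpd preinc 15 min RT; start with NADPH (500 uM addition) then DTNB (15 mM addition). Kinetic TNB absorbance, 405 nm filter. Four-parameter Hill fit across titration.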
Pf growth 96h – Primary qHTS for delayed death inhibitors of the malarial parasite plastid, 96 hour incubation; Potency, µM (series often up to 28.7 µM), for the others: at the highest dose activity change, negative = inhibition, hits mostly inhibitors; AID 504834, 2011; P. falciparum luciferase reporter growth, 96 h; 320,000 tested, 6.9% active; also: potency is read from the fitted curve at half-maximal effect
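Compounds incubated with erythrocytes infected by luciferase-expressing P. falciparum (2% hematocrit, 0.05% parasitemia final) for 96 hours, 37 C in 5% CO2. Growth inhibition scored as decreased luciferase luminescence.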
Pf growth 48h – Primary qHTS for delayed death inhibitors of the malarial parasite plastid, 48 hour incubation | P. falciparum luciferase growth in erythrocytes, 48 h | AID 504832, 2011 | Potency, µM (doses to about 28.7 µM), inactives show top-dose activity change, negative = inhibition, hits mostly inhibitors | 310,000 tested, 5.9% active; also: potency is read from the fitted curve at half-maximal effect
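Growth was read as firefly luciferase luminescence after a 48 h, 37 C, 5% CO2 exposure of compounds to reporter-bearing P. falciparum cultures (0.1% parasitemia, 2% hematocrit final) in Albumax-supplemented RPMI 1640.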
Giardia FBPA inh – qHTS Assay for Inhibitors of Fructose-1,6-bisphosphate Aldolase from Giardia Lamblia; AID 2451, 2010; 290,000 tested, 0.71% active; Potency, µM (titrated, usually from 59.6 µM), for inactives: at the top dose activity, negative = inhibition, hits mostly inhibitors; purified Giardia FBPA; also: potency is read from the fitted curve at half-maximal effect; nearly all actives have a fitted effect of over 55% in size
Target sequence (A8B2U2 whole entry, looked up): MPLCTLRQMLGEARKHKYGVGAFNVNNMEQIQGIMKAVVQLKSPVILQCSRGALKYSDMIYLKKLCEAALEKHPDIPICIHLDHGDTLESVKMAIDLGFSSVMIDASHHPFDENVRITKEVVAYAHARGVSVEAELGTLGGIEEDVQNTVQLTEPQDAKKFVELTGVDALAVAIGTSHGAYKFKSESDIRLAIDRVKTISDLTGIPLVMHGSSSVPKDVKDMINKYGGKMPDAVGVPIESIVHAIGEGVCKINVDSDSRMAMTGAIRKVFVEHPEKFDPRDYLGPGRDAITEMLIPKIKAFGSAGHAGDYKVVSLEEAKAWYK
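40 nM FBPA preincubated 10 min at RT with compound (up to 57.5 uM final), then substrate plus GAPDH/TPI/NAD/arsenate coupling and diaphorase/resazurin added. Fluorescence read after 20 min at RT, 525/598 nm.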
HCMV inh – qHTS Assay for inhibitors of the human cytomegalovirus (HCMV); activity change, negative = inhibition, % at 57.5 µM; 410,000 tested, 4.5% active; HFF cells, HCMV-luciferase reporter, 72 h; active compounds read low; AID 1259415, 2018; in the data active = activity change below about -60%; inconclusive = no clear call, values can overlap the other calls; inactive = above about -39%
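HFF cells seeded 16 h at 37C, treated with compounds, infected with luciferase-reporter HCMV at MOI 1 PFU/cell; luciferase read at 72 h post infection, normalized to buffer-only and Salinomycin controls.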
* = called active by the depositor. Unless noted, calls follow the shape of the dose curve; as a rule, active = well fitted curve in the direction sought with a large enough effect; inconclusive = small, poorly fitted or top-dose-only effect, or another doubt; inactive = no such curve, though single readings can be large; an effect the other way counts as inactive or inconclusive. % is scaled to controls: 0 for no effect and ±100 for the full control effect.

How did Cc1ccc(N(CC(=O)NCCc2ccccc2)C(=O)CCC(=O)Nc2cc(C)ccn2)cc1 do in these assays?
Sm TGR block: 4.4%; Pf growth 96h: 7.2%; Pf growth 48h: -4.2%; Giardia FBPA inh: -1.2%; HCMV inh: 1.7

How did CC1(OC(=O)CCc2ccccc2)C(=O)C=C2C=C(c3ccc(C#N)cc3)N(CCc3c[nH]c4ccccc34)C=C2C1=O (centres undefined) do in these assays?
Sm TGR block: -1.1%; Pf growth 96h: inconclusive; Pf growth 48h: 11.7µM*; Giardia FBPA inh: inconclusive; HCMV inh: -5.3

Results for Cn1c(=O)c2c(nc(NCc3ccc4c(c3)OCO4)n2Cc2ccccc2F)n(C)c1=O ?
Sm TGR block: 2.4%; Pf growth 96h: 5.9%; Pf growth 48h: inconclusive; Giardia FBPA inh: -12.6%; HCMV inh: -16.7

Results for CC(C)(CNC(=O)c1ccc(-c2ccccc2Cl)o1)N1CCOCC1 ?
Sm TGR block: 0.6%; Pf growth 96h: 94.8%; Pf growth 48h: 86.7%; HCMV inh: 29.5

How did Cc1ccc2cc(CCNC(=O)c3ccc(S(=O)(=O)N4CCCCC4)cc3)c(=O)[nH]c2c1 do in these assays?
Sm TGR block: 0.0%; Pf growth 96h: inconclusive; Pf growth 48h: inconclusive; Giardia FBPA inh: 0.5%; HCMV inh: inconclusive

Results for CN(C)Cc1nc2ccccc2c(=O)n1Cc1nc(C(C)(C)C)cs1 ?
Sm TGR block: -0.7%; Pf growth 96h: -18.2%; Pf growth 48h: 13.1µM*; Giardia FBPA inh: 7.9%; HCMV inh: -21.4

What do the screens show for `CC(C)[C@H](NC(=O)c1cc2cc(Cl)ccc2n1C)C(=O)N[C@@H](C(=O)O)c1ccccc1`?
Sm TGR block: 6.5%; Pf growth 96h: -0.3%; Pf growth 48h: -17.5%; Giardia FBPA inh: 1.0%; HCMV inh: 11.3

Results for O=c1c2c(nc3n1CCS3)c1cc(F)ccc1n2Cc1cc(=O)n2cc(Cl)ccc2n1 ?
Sm TGR block: -8.5%; Pf growth 96h: 1.85µM*; Pf growth 48h: inconclusive; Giardia FBPA inh: 1.7%

Results for Cc1ccc(CNC(=O)[C@H](C)[C@H]2C[C@]2(C)[C@H](NC(=O)OCc2ccccc2)c2ccccc2)o1 ?
Sm TGR block: 31.6µM*; Pf growth 96h: inconclusive; Pf growth 48h: inconclusive; Giardia FBPA inh: 1.8%

Results for Cc1ccccc1C(=O)NC1(C(F)(F)F)N=C(c2ccccc2)N(C2CCCCC2)C1=O (centres undefined) ?
Sm TGR block: 1.5%; HCMV inh: -102.4*

Results for Cn1nnnc1SCCCNCc1ccc(-c2ccc(Br)cc2)o1 ?
Sm TGR block: inconclusive; HCMV inh: -10.6

How did COc1nnc(-c2ccc(C)c(S(N)(=O)=O)c2)c2ccccc12 do in these assays?
Sm TGR block: 1.2%; Pf growth 96h: 2.94µM*; Giardia FBPA inh: -6.6%; HCMV inh: -11.7

Results for COc1cccc(C(=O)Nc2ccc(Cl)c(-c3nc4ccccc4[nH]3)c2)c1 ?
Sm TGR block: 7.1%; HCMV inh: -88.6*

Results for COc1cccc(CSc2nccn2C)c1 ?
Sm TGR block: -3.9%; Pf growth 96h: -26.1%; Pf growth 48h: 10.0%; Giardia FBPA inh: inconclusive; HCMV inh: 19.9

Results for COCCn1c(=O)c(-c2ccc(OC)cc2)nc2cnc(OCc3ccccc3)nc21 ?
Giardia FBPA inh: 7.3%

Results for O=C(O)CCC1(c2ccccc2)NC(=O)NC1=O (centres undefined) ?
Sm TGR block: 16.3%; Pf growth 96h: -2.4%; Pf growth 48h: 23.2%; Giardia FBPA inh: 1.5%; HCMV inh: -35.4

What do the screens show for `CCC(C(=O)NCc1ccco1)N(C(=O)CNS(=O)(=O)c1ccc(F)cc1)c1ccccc1F` (centres undefined)?
Sm TGR block: 44.7µM*; Pf growth 96h: inconclusive; Pf growth 48h: inconclusive; Giardia FBPA inh: 1.6%; HCMV inh: -16.6
